According to PubChem BioAssay AID1159580 (chemical genetic matrix, 2015):
The whole screen tested about 5,500 compounds, of which about 2,000 (36%) were called active. Roughly 18% stayed inconclusive and do not appear here. Rule as the data show it: active = normalized growth mostly below about 0.91 (no sharp cut-off); inconclusive = no clear call, values can overlap the other calls; inactive = mostly above about 0.92. This is one part of the list.

Experiment: chemical genetic growth profiling, strain panel (AID 1159580);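 also: tested at 20 µM; growth read once vehicle control cultures reached saturation at 30 °C; 1 = growth at the plate median or of vehicle wells; lower values mean less growth of the strain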
Details: growth OD

Measured: normalized growth

CC[N+]1(C)CCCC(OC(=O)C(O)(c2ccccc2)c2ccccc2)C1 (stereo not given)
inactive: S. cerevisiae deletion strains, locus YJR066W, strain TOR1, stronger effect = lower value 0.954 | S. cerevisiae deletion strains, locus YKL009W, strain mrt4, stronger effect = lower value 1.01 | S. cerevisiae deletion strains, locus YKL068W, stronger effect = lower value 1.01 | S. cerevisiae deletion strains, locus YKL085W, strain MDH1 (second series), stronger effect = lower value 0.994 | S. cerevisiae deletion strains, locus YKL085W, strain MDH1, stronger effect = lower value 0.994 | S. cerevisiae deletion strains, locus YKL160W, strain elf1, stronger effect = lower value 1.01 | S. cerevisiae deletion strains, locus YKL190W, strain CNB1, stronger effect = lower value 1.01 | S. cerevisiae deletion strains, locus YKR001C, strain vps1, stronger effect = lower value 1.02 | S. cerevisiae deletion strains, locus YKR026C, strain gcn3, stronger effect = lower value 1.04 | S. cerevisiae deletion strains, locus YKR091W, strain srl3, stronger effect = lower value 1.02 | S. cerevisiae deletion strains, locus YLL001W, strain dnm1, stronger effect = lower value 1.01 | S. cerevisiae deletion strains, locus YLL026W, stronger effect = lower value 1.02 | S. cerevisiae deletion strains, locus YLL041C, strain sdh2, stronger effect = lower value 1.02 | S. cerevisiae deletion strains, locus YLR027C, strain aat2, stronger effect = lower value 1.01 | S. cerevisiae deletion strains, locus YLR039C, strain RIC1, stronger effect = lower value 1.03 | S. cerevisiae deletion strains, locus YLR058C, strain SHM2, stronger effect = lower value 1.01 | S. cerevisiae deletion strains, locus YLR102C, strain apc9, stronger effect = lower value 1 | S. cerevisiae deletion strains, locus YLR113W, strain HOG1, stronger effect = lower value 1.05 | S. cerevisiae deletion strains, locus YLR221C, strain rsa3, stronger effect = lower value 1.01 | S. cerevisiae deletion strains, locus YLR258W, strain gsy2, stronger effect = lower value 1.02 | S. cerevisiae deletion strains, locus YLR262C, strain YPT6 (second series), stronger effect = lower value 1.02 | S. cerevisiae deletion strains, locus YLR262C, strain YPT6, stronger effect = lower value 1.07 | S. cerevisiae deletion strains, locus YLR268W, strain sec22, stronger effect = lower value 1.01 | S. cerevisiae deletion strains, locus YLR320W, strain mms22, stronger effect = lower value 1.02 | S. cerevisiae deletion strains, locus YLR330W, strain CHS5, stronger effect = lower value 1.01 | S. cerevisiae deletion strains, locus YLR342W, strain FKS1 (second series), stronger effect = lower value 1.03 | S. cerevisiae deletion strains, locus YLR342W, strain FKS1, stronger effect = lower value 1.03 | S. cerevisiae deletion strains, locus YLR357W, strain rsc2, stronger effect = lower value 1.02 | S. cerevisiae deletion strains, locus YLR370C, strain arc18, stronger effect = lower value 1.03 | S. cerevisiae deletion strains, locus YLR371W, strain rom2, stronger effect = lower value 1.01 | S. cerevisiae deletion strains, locus YLR384C, strain iki3, stronger effect = lower value 1.02 | S. cerevisiae deletion strains, locus YLR418C, strain cdc73, stronger effect = lower value 1.03 | S. cerevisiae deletion strains, locus YML016C, strain PPZ1, stronger effect = lower value 1 | S. cerevisiae deletion strains, locus YML032C, strain rad52, stronger effect = lower value 1.02 | S. cerevisiae deletion strains, locus YML120C, strain ndi1, stronger effect = lower value 1.01 | S. cerevisiae deletion strains, locus YML124C, strain tub3, stronger effect = lower value 1.01 | S. cerevisiae deletion strains, locus YMR058W, strain fet3, stronger effect = lower value 1.02 | S. cerevisiae deletion strains, locus YMR078C, strain ctf18, stronger effect = lower value 0.998 | S. cerevisiae deletion strains, locus YMR125W, strain sto1, stronger effect = lower value 1.02 | S. cerevisiae deletion strains, locus YMR129W, stronger effect = lower value 1.03 | S. cerevisiae deletion strains, locus YMR205C, strain PFK2, stronger effect = lower value 1.03 | S. cerevisiae deletion strains, locus YMR223W, strain ubp8, stronger effect = lower value 1.03 | S. cerevisiae deletion strains, locus YMR231W, strain pep5, stronger effect = lower value 1.03 | S. cerevisiae deletion strains, locus YMR263W, strain SAP30, stronger effect = lower value 1.01 | S. cerevisiae deletion strains, locus YMR307W, strain GAS1, stronger effect = lower value 1.1 | S. cerevisiae deletion strains, locus YNL067W, strain RPL9B, stronger effect = lower value 1.01 | S. cerevisiae deletion strains, locus YNL071W, strain lat1, stronger effect = lower value 1.02 | S. cerevisiae deletion strains, locus YNL128W, strain TEP1, stronger effect = lower value 1.03 | S. cerevisiae deletion strains, locus YNL153C, strain GIM3, stronger effect = lower value 0.997 | S. cerevisiae deletion strains, locus YNL183C, strain NPR1, stronger effect = lower value 0.942 | S. cerevisiae deletion strains, locus YNL209W, strain ssb2, stronger effect = lower value 1.02 | S. cerevisiae deletion strains, locus YNL233W, strain BNI4, stronger effect = lower value 1.01 | S. cerevisiae deletion strains, locus YNL248C, strain rpa49, stronger effect = lower value 1.02 | S. cerevisiae deletion strains, locus YNL250W, strain rad50, stronger effect = lower value 1.01 | S. cerevisiae deletion strains, locus YNL271C, strain bni1, stronger effect = lower value 1.03 | S. cerevisiae deletion strains, locus YNL298W, strain CLA4, stronger effect = lower value 1.01 | S. cerevisiae deletion strains, locus YNL307C, strain MCK1, stronger effect = lower value 1.02 | S. cerevisiae deletion strains, locus YNL322C, strain KRE1 (second series), stronger effect = lower value 1.01 | S. cerevisiae deletion strains, locus YNL322C, strain KRE1, stronger effect = lower value 1.01 | S. cerevisiae deletion strains, locus YNR049C, strain mso1, stronger effect = lower value 1.02 | S. cerevisiae deletion strains, locus YNR052C, strain pop2, stronger effect = lower value 1.02 | S. cerevisiae deletion strains, locus YOL006C, strain TOP1, stronger effect = lower value 1 | S. cerevisiae deletion strains, locus YOL012C, strain htz1 0.812 | S. cerevisiae deletion strains, locus YOL147C, strain pex11, stronger effect = lower value 1.01 | S. cerevisiae deletion strains, locus YOR001W, strain rrp6, stronger effect = lower value 1.01 | S. cerevisiae deletion strains, locus YOR061W, strain CKA2, stronger effect = lower value 1.01 | S. cerevisiae deletion strains, locus YOR069W, strain VPS5, stronger effect = lower value 1.01 | S. cerevisiae deletion strains, locus YOR070C, strain gyp1, stronger effect = lower value 1.01 | S. cerevisiae deletion strains, locus YOR080W, strain dia2, stronger effect = lower value 1.01 | S. cerevisiae deletion strains, locus YOR083W, strain WHI5, stronger effect = lower value 1.01 | S. cerevisiae deletion strains, locus YOR106W, strain vam3, stronger effect = lower value 1.02 | S. cerevisiae deletion strains, locus YOR136W, strain idh2, stronger effect = lower value 1.01 | S. cerevisiae deletion strains, locus YOR144C, strain elg1, stronger effect = lower value 1.01 | S. cerevisiae deletion strains, locus YOR184W, strain ser1, stronger effect = lower value 1 | S. cerevisiae deletion strains, locus YOR231W, strain MKK1, stronger effect = lower value 1.03 | S. cerevisiae deletion strains, locus YOR265W, strain rbl2, stronger effect = lower value 1.01 | S. cerevisiae deletion strains, locus YOR270C, strain vph1, stronger effect = lower value 1.1 | S. cerevisiae deletion strains, locus YOR290C, strain snf2, stronger effect = lower value 1.01 | S. cerevisiae deletion strains, locus YOR316C, strain cot1, stronger effect = lower value 1.01 | S. cerevisiae deletion strains, locus YPL051W, strain arl3, stronger effect = lower value 1.01 | S. cerevisiae deletion strains, locus YPL078C, strain atp4, stronger effect = lower value 1.02 | S. cerevisiae deletion strains, locus YPL106C, strain sse1, stronger effect = lower value 1.02 | S. cerevisiae deletion strains, locus YPL240C, strain hsp82, stronger effect = lower value 1.04 | S. cerevisiae deletion strains, locus YPL256C, strain CLN2, stronger effect = lower value 1.04 | S. cerevisiae deletion strains, locus YPR119W, strain clb2, stronger effect = lower value 1.01 | S. cerevisiae deletion strains, locus YPR141C, strain kar3, stronger effect = lower value 1.01 | S. cerevisiae deletion strains, locus YPR163C, strain tif3, stronger effect = lower value 1.01 | S. cerevisiae deletion strains, locus YPR167C, strain met16, stronger effect = lower value 1.01 | S. cerevisiae deletion strains, strain wtn01, stronger effect = lower value 1.01 | S. cerevisiae strains, strain wild type, stronger effect = lower value 1.01
